Assay outcomes as filed in PubChem BioAssay.
D1 antagonist: blocks dopamine activation of the human D1 receptor; P21728; HEK293 TREx D1 cells, calcium flux, dopamine EC80; active compounds read low; activity change, negative = inhibition, % at 10 µM; 3.2% of 360,000 active; AID 504652; in the data active = activity change below about -30%
Target sequence (P21728 whole entry, looked up): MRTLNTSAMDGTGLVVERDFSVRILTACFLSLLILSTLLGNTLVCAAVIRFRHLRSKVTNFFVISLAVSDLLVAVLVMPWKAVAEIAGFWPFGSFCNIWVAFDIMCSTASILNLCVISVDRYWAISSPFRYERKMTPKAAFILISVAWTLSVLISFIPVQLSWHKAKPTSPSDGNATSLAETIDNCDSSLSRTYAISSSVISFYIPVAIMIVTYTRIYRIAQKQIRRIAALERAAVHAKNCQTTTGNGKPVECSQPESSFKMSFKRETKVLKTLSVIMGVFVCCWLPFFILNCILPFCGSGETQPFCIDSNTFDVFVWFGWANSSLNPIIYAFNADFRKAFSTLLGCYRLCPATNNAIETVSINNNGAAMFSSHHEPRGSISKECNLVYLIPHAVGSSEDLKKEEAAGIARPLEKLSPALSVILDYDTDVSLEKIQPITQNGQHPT
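After overnight tetracycline induction at 30 C, force-coupled D1 HEK293 cells took up a no-wash calcium dye at room temperature. Compounds were added and monitored 180 s, and the response to EC80 dopamine was then recorded.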
DRD3 antagonist: antagonists of human D3 dopamine receptor | D3R cells, DiscoveRx beta-arrestin luminescence, antagonist mode; active compounds read low | 2.5% of 360,000 active | max response, negative = inhibition, %; in the data active = max response below about -50%; inconclusive = no clear call, values can overlap the other calls
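Cells plated overnight at 1500 cells/well, then exposed to library compounds with dopamine controls for 90 minutes at 37 degrees C. DiscoveRx reagent added for 30–60 minutes at room temperature; luminescence read, quantitative HTS format.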
D1 agonist: agonists of human D1 dopamine receptor | P21728 | HEK293 T-REx D1 cells, calcium flux, agonist mode | activation, % at 2 µM | 1% of 360,000 active | AID 504660; in the data active = activation above about 30%
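Agonism was scored from calcium flux recorded over 180 s (1 read/s) after pintool compound addition, following a 10-cycle baseline. Cells were inducible force-coupled HEK293 TREx D1, plated overnight at 30 C and loaded with no-wash calcium dye.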
BCR signal inh: chronic active BCR signaling inhibition; Potency, µM (series often up to 46.1 µM), most hits filed as inhibitors; 0.05% of 340,000 active; ABC-DLBCL IkBa-CBG/CBR reporter, luminescence ratio, 4 h; active = well fitted inhibition curve with a large enough effect in the signal ratio, with a control signal flat, not every such curve was filed as active; inconclusive = small, poorly fitted or top-dose-only effect, or effect the other way, or a change in a side signal; the % refers to the signal ratio
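TMD8 human ABC-DLBCL cells with doxycycline-inducible IκBα–green luciferase fusion and unfused red luciferase, in 0.5% FBS medium; compounds up to 46 uM, 4 h at 37C. Green/red luminescence ratio, filter-overlap corrected, fitted to concentration-response curves.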
D3 ag: agonists of human D3 dopamine receptor; D3R DiscoveRx beta-arrestin cells, luminescence, 90 min; P35462; 0.58% of 410,000 active; max activation, %; in the data active = max activation above about 30%
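Cells at 1500/well, incubated overnight, then treated with pinned compounds (dopamine as control) for 90 min at 37 degrees C. DiscoveRx reagent added for 30 - 60 minutes at room temperature; luminescence read.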
D1 PAM: enhances dopamine response at the human D1 receptor | P21728 | HEK293 TREx D1 cells, calcium flux, dopamine EC20 potentiation | potentiation, % at 10 µM | 0.036% of 360,000 active | AID 504651; in the data active = potentiation above about 30%
Numbers stand for hits; . = inactive; ? = inconclusive; / = no result shown. Sampled rows, rich in hits. Any-hit rate of the full collection: about 6%.

SMILES	D1 antagonist	DRD3 antagonist	D1 agonist	BCR signal inh	D3 ag	D1 PAM
c1ccc(-c2nnc(-c3ccccc3)nn2)cc1	.	.	.	?	.	.
CC(C)c1ccc(CC(=O)N2CCC2(C)C(=O)Nc2ccc3c(c2)OCCO3)cc1 (stereo not given)	/	.	/	/	.	/
CN(C)c1ccc(C=C2SC(=S)N(Cc3ccco3)C2=O)cc1	/	.	/	/	.	/
CC(C)Oc1cc(F)ccc1-c1cc(C(=O)NCCc2ccncc2)[nH]n1	/	.	/	/	.	/
CC(=O)c1ccc(NC(=O)c2sc(-n3nc(C)c(Cc4ccccc4)c3C)nc2C)cc1	.	/	.	/	.	.
CCC(CC)C(=O)N(C)c1c(C)nc2c(OCc3cccc(Cl)c3)cccn12	/	-62	/	/	.	/
CC(=O)N/N=C/c1cc(C(C)(C)C)cc(/C=N/NC(C)=O)c1O	.	?	36	.	.	.
c1ccc(-c2cc3nc(NCc4cccs4)nc(NCc4ccc5occc5c4)c3s2)cc1	/	.	/	/	.	/
COc1ccccc1CNC(=O)CN1C(=O)CCn2nc(-c3ccccc3)cc21	.	/	.	/	.	.
COc1ccc(-c2ccc(CCC(=O)O)n2-c2ccc(Cl)cc2C)cc1	.	/	.	/	.	.
CSc1ccc(CN(C)C(=O)c2cccc(S(=O)(=O)NCc3ccccc3)c2)cc1	-32.9	.	.	?	.	.
CC(C)(C)c1cn(-c2ccccc2)c(=S)[nH]1	.	.	.	.	.	.
Cc1ccc(NC(=O)c2sc3nc[nH]c(=O)c3c2C)c(C)c1	-48	.	.	.	.	.
O=C(Nc1cccc([N+](=O)[O-])c1)c1cccc(C(=O)Nc2cccc([N+](=O)[O-])c2)c1	.	.	.	.	.	.
COc1ccc(-c2cc(-c3nnc(COC(=O)C4CC4C)o3)c3ccccc3n2)cc1OC (stereo not given)	.	.	.	.	50.5	.
CNC(=S)N(C)/N=C1/C(=O)N(Cc2c(Cl)cccc2Cl)c2ccccc21	-34	.	.	?	.	.
O=C(O)c1cc(=O)c2c3nc4ccccc4oc-3cc(=O)c2[nH]1	/	/	/	/	.	/
CCC(=NN=C(CC)c1ccccc1O)c1ccccc1O	/	.	/	/	45	/
COC(=O)c1ccc(NC(=O)c2cc(S(=O)(=O)N3CCc4ccccc43)cn2C)cc1	.	/	.	/	.	.
COc1ccccc1N1C(=O)C2C(C(=O)c3ccccc3)=NN(c3ccc(C)cc3)C2C1=O (stereo not given)	.	.	150.0	.	.	.
Cn1c(=NC(=O)c2ccc(S(=O)(=O)N3CCCC3)cc2)sc2cc(F)ccc21	.	/	.	/	.	.
CCOC(=O)c1c(-c2ccccc2)csc1NC(=O)c1cccc(N2C(=O)CCC2=O)c1	.	.	.	.	61.7	.
COc1ccc(OCC(=O)OCC(=O)N2C(C)CCCC2C)cc1 (stereo not given)	-36.2	.	.	.	.	/
CN(C)CCNc1nc(-c2ccccc2)nnc1C(F)(F)F	.	-51	.	.	.	.
Cc1ccc(S(=O)(=O)c2c(Nc3ccccc3)sc(C(=O)c3ccc4c(c3)OCO4)c2N)cc1	.	/	64	/	.	.
CN(C)S(=O)(=O)c1cc(NC(=O)CN2CCN(c3ccccc3F)CC2)ccc1Cl	-32	.	.	.	49	.
O=C(NCCN1CCN(C(=O)c2c(F)cccc2F)CC1)C(=O)Nc1ccc(Cl)cc1	.	.	.	?	.	.
CC1(C)CC(=O)C=C(c2ccc(-c3cccc(C(N)=O)c3)cc2)C1=O	/	.	/	/	.	/
